# Measurements reported in the supplement of paper PMC9023506.
# Structures can show the parent of a compound that is named as a salt.
# Tests used:
# Details in all cases: 10 µM; exposure time: 3 h pre-incubation + 3 h imaging
# [1] = test system: Danio rerio larvae (5 dpf); test: excitability to 1-s acoustic pulses, difference vs DMSO (percentage points (treated minus DMSO)); higher = more of the behaviour than the DMSO vehicle control
# Summary of the method: (§1)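 Library drugs were diluted 1000× from DMSO stocks into egg water to reach 10 µM and applied to 5-dpf wild-type zebrafish larvae in 96-well ProxiPlates, 48 larvae per drug. The larvae stayed exposed for 3 h before imaging and for the 3 h of imaging at 28.5 °C. Behaviour scores, given in percentage points, are the treated mean minus the vehicle mean for movement and upper-half location.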
# [2] = test system: Danio rerio larvae (5 dpf); test: activity during period 15 (no stimuli), difference vs DMSO (percentage points (treated minus DMSO)); higher = more of the behaviour than the DMSO vehicle control
# Summary of the method: as §1
# [3] = test system: Danio rerio larvae (5 dpf); test: optomotor response to green moving lines, difference vs DMSO (percentage points (treated minus DMSO)); higher = more of the behaviour than the DMSO vehicle control
# Summary of the method: as §1
# [4] = test system: Danio rerio larvae (5 dpf); test: startle response to 20-s acoustic pulses, difference vs DMSO (percentage points (treated minus DMSO)); higher = more of the behaviour than the DMSO vehicle control
# Summary of the method: as §1
# [5] = test system: Danio rerio larvae (5 dpf); test: optomotor response to fast red moving lines, difference vs DMSO (percentage points (treated minus DMSO)); higher = more of the behaviour than the DMSO vehicle control
# Summary of the method: as §1
# [6] = test system: Danio rerio larvae (5 dpf); test: habituation to 1-s acoustic pulses, difference vs DMSO (percentage points (treated minus DMSO)); higher = more of the behaviour than the DMSO vehicle control
# Summary of the method: as §1
# [7] = test system: Danio rerio larvae (5 dpf); test: optomotor response to blue moving lines, difference vs DMSO (percentage points (treated minus DMSO)); higher = more of the behaviour than the DMSO vehicle control
# Summary of the method: as §1
smiles,measurement,setting,value
CCOc1nc2cccc(C(=O)O)c2n1Cc1ccc(-c2ccccc2-c2noc(=O)[nH]2)cc1 [Azilsartan],excitability to 1-s acoustic pulses,[1],-0.616
same,activity during period 15,[2],3.86
same,optomotor response to green moving lines,[3],-0.791
same,startle response to 20-s acoustic pulses,[4],3.96
Cc1nnc(C(C)C)n1C1C[C@H]2CC[C@@H](C1)N2CC[C@H](NC(=O)C1CCC(F)(F)CC1)c1ccccc1 (stereo in doubt) [Maraviroc],optomotor response to green moving lines,[3],3.11
same,optomotor response,[5],6.43
C[C@H]1C[C@@H]2[C@H]([C@@H](O)C[C@@]3(C)[C@H]2CC[C@]3(O)C(=O)CO)[C@@]2(C)C=CC(=O)C=C12 [Methylprednisolone],habituation to 1-s acoustic pulses,[6],-1.22
same,optomotor response to blue moving lines,[7],10.6
same,optomotor response,[5],-4.16
CC(C)(C(=O)O)c1ccc(C(O)CCCN2CCC(C(O)(c3ccccc3)c3ccccc3)CC2)cc1 (centres undefined) [Fexofenadine hydrochloride],activity during period 15,[2],1.68
same,optomotor response to blue moving lines,[7],4.47
same,startle response to 20-s acoustic pulses,[4],4
same,optomotor response,[5],-0.251
CN[C@H]1CC[C@@H](c2ccc(Cl)c(Cl)c2)c2ccccc21 [Sertraline hydrochloride],optomotor response to green moving lines,[3],-6.64
CC(C)[C@H]1CC[C@H](C(=O)N[C@H](Cc2ccccc2)C(=O)O)CC1 [Nateglinide],habituation to 1-s acoustic pulses,[6],0.774
same,optomotor response to blue moving lines,[7],11.9
same,optomotor response to green moving lines,[3],4.02
same,startle response to 20-s acoustic pulses,[4],3.57
CC(C)COCC(CN(Cc1ccccc1)c1ccccc1)N1CCCC1 (centres undefined) [Bepridil hydrochloride],activity during period 15,[2],13.7
same,optomotor response to blue moving lines,[7],7.44
same,optomotor response,[5],7.72
CC(C)(C#N)c1cc(Cn2cncn2)cc(C(C)(C)C#N)c1 [Anastrozole],activity during period 15,[2],2.84
same,optomotor response to green moving lines,[3],-2.71
OCc1cc(C(O)CNCCCCCCOCCCCc2ccccc2)ccc1O (centres undefined) [Salmeterol xinafoate],activity during period 15,[2],23.9
same,optomotor response to green moving lines,[3],-6.89
Cc1ccc(N(CC2=NCCN2)c2cccc(O)c2)cc1 [Phentolamine Mesylate],optomotor response to green moving lines,[3],5.31
same,startle response to 20-s acoustic pulses,[4],-1.56
same,optomotor response,[5],7.53
Cc1ccc(-c2cc(C(F)(F)F)nn2-c2ccc(S(N)(=O)=O)cc2)cc1 [Celecoxib],habituation to 1-s acoustic pulses,[6],-9.42
same,optomotor response to blue moving lines,[7],-3.07
same,startle response to 20-s acoustic pulses,[4],-6.81
Clc1ccc(COC(Cn2ccnc2)c2ccc(Cl)cc2Cl)c(Cl)c1 (centres undefined) [Miconazole nitrate],habituation to 1-s acoustic pulses,[6],-15.5
same,optomotor response to blue moving lines,[7],-7.42
same,startle response to 20-s acoustic pulses,[4],4.56
CC(C)c1nc(CN(C)C(=O)N[C@H](C(=O)N[C@@H](Cc2ccccc2)C[C@H](O)[C@H](Cc2ccccc2)NC(=O)OCc2cncs2)C(C)C)cs1 [Ritonavir],optomotor response to green moving lines,[3],-6.36
same,startle response to 20-s acoustic pulses,[4],1.92
same,optomotor response,[5],-9.38
CC(=O)Oc1ccccc1C(=O)O [Aspirin],excitability to 1-s acoustic pulses,[1],10.2
same,optomotor response to blue moving lines,[7],2.57
